Screens deposited in PubChem by several laboratories.
SENP6 block – SENP6 protease inhibitors, primary screen, biochemical, luminescence, uHTS; Sentrin-specific protease 6 (Homo sapiens), Q9GZR1; AID 2599, 2010; Recombinant SENP6 catalytic domain, aminoluciferin luminescence; inhibition, % at 10 µM; 330,000 tested, 1.8% active;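 active means inhibition above about 50% at the single tested dose, limit read from the data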;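 further: plate controls were DMSO wells with enzyme for no effect and DMSO wells lacking enzyme for full effect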
SENP8 block-1 – SENP8 protease inhibitors, primary screen, biochemical, luminescence; Sentrin-specific protease 8 (Homo sapiens), Q96LD8; purified SENP8, Z-RLRGG-aminoluciferin cleavage; inhibition, % at 10 µM; 330,000 tested, 1.2% active; AID 2540, 2010; in the data active means inhibition above about 50%
EBI2 block – EBI2 receptor antagonists, beta-arrestin recruitment, primary screen, cell-based, luminescence, 7a,25-OHC stimulation, uHTS; G-protein coupled receptor 183 (Homo sapiens), P32249; 7a,25-OHC stimulated; inhibition, % at 5 µM; 360,000 tested, 0.81% active; AID 651636, 2012; in the data active means inhibition above about 38%;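 further: enzyme fragment complementation signal reports receptor beta-arrestin coupling in cells; 0% = agonist plus DMSO wells and 100% = wells without agonist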
AHR act – AHR activators, primary screen, cell-based, luminescence, luciferase reporter, human. AHR-responsive luciferase reporter cells. 320,000 tested, 2.5% active. Aryl hydrocarbon receptor (Homo sapiens), P35869. activation, % at 5 µM. AID 2796, 2010; in the data active means activation above about 47%;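 further: 0% = vehicle wells and 100% = reference agonist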
Target sequence (P35869 whole entry, looked up): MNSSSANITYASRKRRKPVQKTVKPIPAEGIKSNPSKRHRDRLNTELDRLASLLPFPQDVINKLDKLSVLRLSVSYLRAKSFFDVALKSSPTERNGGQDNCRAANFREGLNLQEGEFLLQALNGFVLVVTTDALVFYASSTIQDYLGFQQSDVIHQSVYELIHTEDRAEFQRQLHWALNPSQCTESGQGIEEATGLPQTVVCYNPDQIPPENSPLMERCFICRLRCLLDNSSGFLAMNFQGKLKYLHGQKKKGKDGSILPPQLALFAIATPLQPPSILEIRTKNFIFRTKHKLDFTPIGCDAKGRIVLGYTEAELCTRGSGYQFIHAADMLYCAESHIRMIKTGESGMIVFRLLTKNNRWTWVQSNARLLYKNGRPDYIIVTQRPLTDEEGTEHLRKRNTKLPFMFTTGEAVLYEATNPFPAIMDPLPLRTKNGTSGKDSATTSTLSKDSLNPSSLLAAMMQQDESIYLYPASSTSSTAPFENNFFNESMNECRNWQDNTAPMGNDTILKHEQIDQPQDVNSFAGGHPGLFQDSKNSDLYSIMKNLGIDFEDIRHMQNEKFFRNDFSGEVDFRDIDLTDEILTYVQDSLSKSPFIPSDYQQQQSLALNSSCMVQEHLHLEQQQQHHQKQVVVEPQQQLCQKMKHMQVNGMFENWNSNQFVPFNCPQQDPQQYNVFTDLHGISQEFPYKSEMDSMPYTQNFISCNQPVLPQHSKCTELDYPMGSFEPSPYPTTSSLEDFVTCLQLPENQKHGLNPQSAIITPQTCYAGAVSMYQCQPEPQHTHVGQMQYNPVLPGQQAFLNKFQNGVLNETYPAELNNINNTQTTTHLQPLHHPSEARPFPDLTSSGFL
SENP7 inh – SENP7 protease inhibitors, primary screen, biochemical, luminescence, uHTS | Sentrin-specific protease 7 (Homo sapiens), Q9BQF6 | recombinant SENP7, Z-RLRGG-aminoluciferin luminescence, 40 min | inhibition, % at 5 µM | 330,000 tested, 1.5% active | AID 434973, 2010;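 active means inhibition above about 50% at the single test dose, limit read from the data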;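 further: plate controls were DMSO with enzyme for no effect and no enzyme buffer wells for full effect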
SENP8 block-2 – human SENP8 protease inhibitors, primary screen, biochemical, fluorescence, Nedd8 protein substrate, uHTS; AID 602440, 2012; recombinant SENP8; Sentrin-specific protease 8 (Homo sapiens), Q96LD8; 360,000 tested, 0.64% active; inhibition, % at 20 µM; in the data active means inhibition mostly above about 40%, no sharp cut-off; inactive means mostly below about 27%
EBI2 conf – EBI2 antagonist hit retest, beta-arrestin, confirmation, cell-based, single concentration, luminescence, 7a,25-OHC stimulation | shares compounds with EBI2 block | 7a,25-OHC antagonism | inhibition, % at 5 µM | 2,400 tested, 29% active;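 active means inhibition of at least 50%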
EBI2 ag – EBI2 agonist activity of antagonist hits, confirmation, counter-screen for EBI2 antagonist project, cell-based, single concentration, agonist mode, luminescence; shares compounds with EBI2 block; EBI2-expressing cells, 60 min; 0% vehicle, 100% 7α,25-dihydroxycholesterol control; activation, % at 5 µM; 2,400 tested, under 10 active; AID 652000, 2013;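 active means activation of at least 50%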
bGal counter – E. coli beta-galactosidase enzyme inhibition, confirmation, counter-screen for EBI2 antagonist project, biochemical, luminescence, single concentration; purified beta-galactosidase, luminescent Galacton Star, 15 min; inhibition, % at 5 µM; AID 652176, 2013; 2,400 tested, 1% active; shares compounds with EBI2 block;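 active means replicate-average signal at least 3 plate SD below neutral wells, shown as high inhibition, flagging enzyme-inhibiting false positives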;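 further: 0% = DMSO wells with enzyme and 100% = wells lacking enzyme; higher means stronger loss of beta-gal luminescence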
Active calls of the source: *; i = inactive; / = no result given. Rows were chosen to be rich in hits. Some 5% of all compounds tested hit in one or more screens of this group.

SMILES	SENP6 block	SENP8 block-1	EBI2 block	AHR act	SENP7 inh	SENP8 block-2	EBI2 conf	EBI2 ag	bGal counter
O=C(NCCc1ccc(Cl)cc1)c1cc2ccccn2n1	-15	-2	-10	0	-3	18	/	/	/
Cc1ccc(-n2[nH]c(=O)c(-c3ccccn3)c2C)cc1	48	23	2	26	42	9	/	/	/
Cc1cccc(Nc2nc(N3CCCC3)nc(N3CCCC3)n2)c1	-1	-5	42*	0	-15	13	7	-1	-9
O=C(COc1ccccc1)N1CCN(c2ccc([N+](=O)[O-])c(N3CCCCC3)c2)CC1	-10	-2	50*	-1	-2	20	20	0	12
CCN1CCN(C(=O)/C=C/c2ccc([N+](=O)[O-])cc2)CC1	-3	1	74*	6	-2	22	38	2	4
COc1ccccc1N1CCN(C(=O)c2ccc3[nH]c(C)c(C)c3c2)CC1	11	0	76*	4	1	-3	45	0	-12
COc1ccc(-n2nnnc2C(c2ccccc2OC(F)(F)F)N2CCN(C/C=C/c3ccccc3)CC2)cc1 (stereo unspecified)	/	/	90*	/	/	22	55*	2	12
O=C(c1cc2cc(Cl)ccc2[nH]1)N1CCN(C(=O)c2ccco2)CC1	-7	1	73*	23	3	-7	49	-1	-7
Cc1ccc(CNC(=O)C2CCN(S(=O)(=O)c3cccnc3)CC2)cc1	-22	-8	52*	0	16	-5	44	2	5
O=C(Cc1ccc(Cl)cc1)Nc1cccc(-c2nnc(-c3ccco3)o2)c1	0	2	71*	-17	5	-83	40	0	-17
CCOC(=O)N1CCN(C(=O)c2cc3cc(F)ccc3[nH]2)CC1	18	1	81*	58*	6	-65	53*	0	-2
Cc1ccc(OCC(=O)Nc2ccc(N3CCN(C(=O)c4ccc(C)cc4)CC3)cc2)cc1	-3	2	57*	5	-2	9	15	1	0
O=[N+]([O-])c1ccccc1S(=O)(=O)NCc1cccnc1	-20	2	-6	-1	14	4	/	/	/
COC(C(=O)Nc1ccnn1C1CCN(C(=O)c2ccc(C)cc2)CC1)c1ccccc1 (stereo unspecified)	9	11	2	0	-3	7	/	/	/
C=CCNc1sc(C(=O)c2ccc(C)cc2)c(N)c1C#N	7	0	4	43	3	-10	/	/	/
CCOc1ccc(NC(=O)CNC(=O)c2nn(-c3ccc(OC)cc3)c(=O)c3ccccc23)cc1	-7	5	-9	-1	-8	-232	/	/	/
Cc1cc(C)c(S(=O)(=O)N2CCN(C(=O)c3cc4ccccc4o3)CC2)c(C)c1	-3	-7	90*	/	-9	-2	83*	3	7
COc1ccc(NCCNc2ccc(OC)cc2)cc1	10	-2	40*	1	3	17	16	-1	-10
Cc1ccc(Oc2ncc(-c3ccc(Cl)cc3)cn2)cc1	-18	-1	90*	-3	-4	11	58*	-1	-9
C=CCOc1c(Cl)cc(CNc2nccs2)cc1OC	-13	-1	4	11	-1	17	/	/	/
CCOc1cc(/C=C/c2ccc3cccc([N+](=O)[O-])c3n2)ccc1OCC(=O)N(C)C	3	5	11	-4	-2	17	/	/	/
Cc1ccc(O)c(CNc2cnc3ccccc3c2)c1	-8	-16	13	10	-5	-332	/	/	/
CCOc1ccc(-c2c(C#N)c(N)nc3sc(C(=O)c4ccccc4)c(N)c23)cc1	-14	1	42*	6	3	-253	20	1	4
CC(Sc1nncs1)C(=O)Nc1ccc2c(c1)OCO2 (stereo unspecified)	-8	3	-3	7	5	1	/	/	/
CC(=O)c1ccc(S(=O)(=O)N2CCN(CCOc3ccc(Br)cc3)CC2)cc1	-4	-6	90*	-4	5	11	58*	2	5
SMILES	SENP6 block	SENP8 block-1	EBI2 block	AHR act	SENP7 inh	SENP8 block-2	EBI2 conf	EBI2 ag	bGal counter
CCN(CC)c1ccc(/C=N/NC(=O)c2ccc3c(c2)OCCO3)cc1	-8	7	4	/	0	-446	/	/	/
Cc1noc(C)c1S(=O)(=O)N(C)C[C@H]1OCc2cnnn2CCCC(=O)N([C@@H](C)CO)C[C@H]1C	/	/	-7	/	/	16	/	/	/
COc1ccc(CNC(=O)CN(C(=O)CCC(=O)Nc2ccccn2)c2ccc3c(c2)OCO3)cc1	-6	-2	-3	3	6	11	/	/	/
COc1ccc(-c2nc3c(c(=O)[nH]c(=O)n3Cc3ccccc3)n2Cc2ccccc2)cc1	-9	-2	45*	-1	2	-238	10	2	-7
Cc1ccc2cccc(N=Cc3c(C)[nH]n(-c4ccccc4)c3=O)c2n1	/	/	78*	38	/	13	67*	-1	11
Nc1nc2ccc([N+](=O)[O-])cc2[nH]1	2	3	-6	4	10	17	/	/	/
CCCCCCSc1ccc(-c2nc3ccc(C)cn3c2NC2CCCCC2)cc1	-5	3	45*	2	-1	i	22	2	8
COc1cccc(NC(=O)NC2CCCCCCC2)c1	-8	-2	5	12	-16	15	/	/	/
COc1ccc(-c2ccc(C(=O)Nc3cccc(C(F)(F)F)c3)c3occc23)c(C)c1	/	/	43*	/	/	i	9	-2	-12
Cc1cc(OCC(=O)N(C)C2CCCCC2)ccc1Cl	-1	-11	74*	8	-8	11	35	1	-12
Cc1ccc(CNC(=O)COC(=O)c2ccc(S(=O)(=O)NCc3ccco3)cc2)cc1	-4	-3	-4	-2	1	16	/	/	/
Cc1cccnc1NC(=O)Nc1cccc(F)c1	/	/	-6	/	/	17	/	/	/
Cc1[nH]c(-c2ccc(F)cc2)cc1C(=O)N1CCN(c2cccc(Cl)c2)CC1	13	0	91*	/	1	13	61*	-2	-10
